Measurements from the supplement of paper PMC6555819.

Legend:
Experiment in all cases: PBM binding z-score (relative to random genomic background probes); higher = stronger binding; sequences stand for … in GC…GCGATTGACAGCGTAGAATGAAGG
[1] = system: PPARg:RXRa DBDmut IVT, anti-RXR (DBD mutation: RXRa K156A/R161A, NR concentration 270 nM, RXRa partner concentration 90 nM)
Summary of the method: (§1)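 Scanned fluorescence from custom Agilent 4×180K protein-binding microarrays was regression-normalized. Binding z-scores use random background probes as reference. Ligand-free nuclear receptor dimers were incubated on the arrays for 1 h and detected with antibodies against each partner (one per run).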

[2] = system: PPARg:RXRa IVT, anti-PPARg (NR concentration 270 nM, RXRa partner concentration 90 nM)
Summary of the method: as §1

[3] = system: PPARg DBDmut:RXRa IVT, anti-PPARg (DBD mutation: PPARg1 K132A/R137A, NR concentration 270 nM, RXRa partner concentration 90 nM)
Summary of the method: as §1

[4] = system: PPARg DBDmut IVT, anti-PPARg (DBD mutation: PPARg1 K132A/R137A, NR concentration 270 nM)
Summary of the method: as §1

[5] = system: PPARg homodimer (NR concentration 180 nM)
Summary of the method: as §1

[6] = system: PXR:RXRa (NR concentration 270 nM, RXRa partner concentration 90 nM)
Summary of the method: as §1

[7] = system: PXR homodimer (NR concentration 270 nM)
Summary of the method: as §1

[8] = system: RARa:RXR (NR concentration 270 nM, RXRa partner concentration 90 nM)
Summary of the method: as §1

[9] = system: RARa homodimer (NR concentration 270 nM)
Summary of the method: as §1

[10] = system: RARb:RXRa (NR concentration 270 nM, RXRa partner concentration 90 nM)
Summary of the method: as §1

Row | Sequence | PBM binding z-score [1] | PBM binding z-score [2] | PBM binding z-score [3] | PBM binding z-score [4] | PBM binding z-score [5] | PBM binding z-score [6] | PBM binding z-score [7] | PBM binding z-score [8] | PBM binding z-score [9] | PBM binding z-score [10]
1 | AGTCAACGTTCAGGACGAGGTAACGTAAAGCACG | -0.667 | -0.129 | -0.279 | -0.261 | -0.431 | -0.527 | -0.514 | 0.104 | -0.202 | 0.548
2 | TCTGCTATGTCAGTTGGTCAGCTAACGAGCTGCC | 0.621 | 0.807 | -0.394 | 0.0922 | -0.53 | -0.0982 | -1.36 | -0.0374 | -1.02 | 0.481
3 | ATATGTAGGTTAGCTGCGGTCATTCAGACTAGGC | 6.89 | 6.05 | 1.21 | 1.12 | 0.698 | 3.39 | 0.151 | 1.21 | 0.221 | 1.88
4 | GATACAGGGTCAGCTAGAGGCCAGACTATGGAAA | 1.46 | 2.29 | -0.0728 | 0.0438 | 1.82 | 2.88 | 0.12 | 4.3 | 0.752 | 3.97
5 | GGAACGAGGGCATTCGAGTTGATAGTATGGCGAT | 3 | 2.29 | -0.142 | -0.408 | -0.115 | 4.11 | 1.45 | 0.744 | 0.0734 | 1.98
6 | TCATATAGGTAAAGGTCAAAGTCGAACGATATGA | 4.49 | 5.4 | 2.71 | 1.9 | 5.15 | 5.54 | 1.88 | 6.36 | 3.75 | 5.17
7 | CCTTACGGGTCAAGGTTATAGAACGGGTGGTACG | 1.6 | 3.22 | -0.135 | -0.211 | 1.83 | 3.27 | 0.223 | 4.16 | 1 | 4.13
8 | ATCTCTAGGCAACCAAGTTCAGTGAATGCCGAAC | 0.769 | 0.547 | 0.416 | 0.473 | -0.0686 | 1.68 | 1.43 | 0.461 | -0.516 | 0.951
9 | TCATATAGGGAAAAGGTGAAAGTCGGTGTGGTAA | 3.91 | 3.56 | 0.616 | 0.751 | 1.68 | 1.21 | 0.873 | 2.17 | 1.17 | 1.9
10 | AGAATGCGGTTAAGATCAGGGAAACAGAATACAT | -0.441 | -0.00811 | 0.624 | 0.11 | 0.393 | -0.295 | -0.312 | -0.225 | 0.513 | -0.152
11 | TAGCGTAGGTCATGCGGGCCAGTATAGTGTCGGC | 0.799 | 2.08 | 0.502 | -0.521 | 0.769 | 2.18 | -0.691 | 2.98 | -0.473 | 3.77
12 | TCTCGGAGGACACGAAGGTCAGAGCGTTCCAGAG | 1.02 | 1.49 | -0.71 | -1.07 | 1 | 1.87 | 0.555 | 1.84 | -0.476 | 3.4
13 | GCGACTAGGGCAAAGCAGGTTACCATAAGGTTGG | 4.76 | 4.23 | -0.472 | -0.903 | 0.0824 | 0.293 | -0.481 | 0.775 | -1.2 | 1.1
14 | TCGAGCAGGTTAGGGGCATTCAGAATGGCGTCGA | 0.212 | -0.145 | -1.03 | -1.48 | 0.0489 | 0.241 | -0.0165 | 0.385 | -0.605 | 1.11
15 | TCTAGTTGGTCAAAGGTCACAAACTCGAAATGCG | 3.16 | 5.98 | 1.2 | 1.06 | 3.78 | 5.56 | 1.54 | 6.79 | 3.07 | 4.77
16 | TAGCCTCGGTCATGCGGGCCAGTATAGTGTCGGC | -0.364 | 0.336 | -0.318 | -0.413 | -0.406 | -0.524 | -0.81 | -0.296 | -0.888 | 2.36
17 | CACGAAAGGTCGGTTGAGGTGAGTATACGGATAA | 0.197 | 1.19 | 1.19 | 0.977 | 1.22 | 3.42 | 0.224 | 2.96 | 0.255 | 3.18
18 | CCTAGCAGGCAAATCTGGGTCACTCAAGGCTTGA | 4.27 | 5.25 | -0.619 | -1.06 | 0.358 | 0.746 | -0.354 | 0.989 | -0.416 | 1.16
19 | TCTGCTAGGTCAACGATGGTCAGGTAATCTGCTA | 4.42 | 4.19 | 0.0564 | -0.0875 | 0.216 | 1.61 | -0.526 | 2.34 | -0.895 | 3.93
20 | TATCCTAGGTCATGCGGGCCAGTATAGTGTCGGC | 3.98 | 4.97 | 1.6 | 1.66 | 1.75 | 2.04 | 0.212 | 2.76 | -0.133 | 3.9
21 | CCGACTGGGGCAGAAAGGTAACCATACCATCCGG | 1.07 | 1.73 | -0.318 | -1.27 | 0.0459 | -0.419 | -0.488 | -0.0683 | -0.0732 | 0.706
22 | ATCTCTAGGTAAAAGTTCAATGAATCCCGAGGAT | 2.16 | 4.28 | 1.95 | 1.61 | 2.08 | 3.09 | 2.8 | 2.86 | 1.09 | 2.64
23 | CCTTACGGGTCACACCAGGTTATAGCATCGGAGT | 2.98 | 4.37 | 0.627 | -0.128 | 2.63 | 5.3 | 0.565 | 5.06 | 1.44 | 4.06
24 | ATATGTAGGTTTTCGGGTCATTCAGTTTGCGCAT | 5.6 | 5.42 | 1.9 | 1.31 | 2.39 | 4.14 | 8.75 | 3.74 | 1.72 | 2.17
